# High-throughput results (PubChem)
# HepG2 tox – kills HepG2 cells in TGF-b inhibitor counter-screen; hit rate 0.76% among 410,000; Potency, µM (doses to about 46.1 µM), inactives show at the top dose activity change, negative = cytotoxicity, hits mostly cytotoxic; HepG2 CAGA-GFP viability, ATP luminescence, 18 h; note: potency is the fitted concentration of half-maximal effect
#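 CellTiter-Glo luminescence gave cytotoxicity after 18 hours at 37 degrees C. The cells were HepG2 CAGA-GFP in 1% FBS DMEM, stimulated with 500 pg/mL TGF-beta after compound addition. %Activity was normalised to no-cell wells (complete cell-killing) and DMSO (no toxicity), and curves were fitted and classified.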
# DT40 TDP1 CPT – growth inhibition of DT40 Tdp1-/-;hTDP1 cells with camptothecin (screen for TDP1 inhibitors); chicken DT40 Tdp1-/-;hTDP1 cells + 20 nM CPT, ATP luminescence, 48 h; Potency, µM (doses to about 46.2 µM), without a hit: top-dose activity change, negative = growth inhibition, actives largely listed as inhibitors; hit rate 12% among 420,000; AID 686979; note: potency is the fitted concentration of half-maximal effect; % is set by controls: 0 for no effect and ±100 for the full control effect; nearly all actives have a fitted effect of over 55% in size
#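 Chicken DT40 Tdp1-/- cells stably complemented with human TDP1 were seeded at 400 cells/well in medium containing 20 nM camptothecin, exposed to pin-transferred compounds, and grown at 37 °C for at least 48 hr. Viability was read as ATP luminescence.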
# DT40 TDP1 no CPT – qHTS for Inhibitors of human tyrosyl-DNA phosphodiesterase 1 (TDP1): qHTS in cells in absence of CPT | DT40 Tdp1-/- hTDP1 cells, no CPT, ATP luminescence, 48 h | Potency, µM (highest dose often 46.2 µM), for inactives: at the top dose activity change, negative = growth inhibition, usual class: inhibitors | hit rate 15% among 420,000 | AID 686978, 2013; note: potency is the fitted concentration of half-maximal effect; % is set by controls: 0 for no effect and ±100 for the full control effect; nearly all actives have a fitted effect of over 55% in size
#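 Seeded 400 DT40-hTDP1 cells/well (vehicle DMSO, no 20 nM CPT); pinned compounds; ≥48 hr at 37 °C; CellTiter-Glo luminescence as viability measure.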
# TDP1 inh – blocks human tyrosyl-DNA phosphodiesterase 1; recombinant TDP1, AlphaScreen DNA substrate cleavage; AID 485290; hit rate 0.28% among 350,000; Potency, µM (titrated, usually from 130 µM), inactives show top-dose activity change, negative = inhibition, usual class: inhibitors; Q9NUW8; note: potency is the fitted concentration of half-maximal effect; % is set by controls: 0 for no effect and ±100 for the full control effect; nearly all actives have a fitted effect of over 40% in size
# Target sequence (Q9NUW8 whole entry, looked up): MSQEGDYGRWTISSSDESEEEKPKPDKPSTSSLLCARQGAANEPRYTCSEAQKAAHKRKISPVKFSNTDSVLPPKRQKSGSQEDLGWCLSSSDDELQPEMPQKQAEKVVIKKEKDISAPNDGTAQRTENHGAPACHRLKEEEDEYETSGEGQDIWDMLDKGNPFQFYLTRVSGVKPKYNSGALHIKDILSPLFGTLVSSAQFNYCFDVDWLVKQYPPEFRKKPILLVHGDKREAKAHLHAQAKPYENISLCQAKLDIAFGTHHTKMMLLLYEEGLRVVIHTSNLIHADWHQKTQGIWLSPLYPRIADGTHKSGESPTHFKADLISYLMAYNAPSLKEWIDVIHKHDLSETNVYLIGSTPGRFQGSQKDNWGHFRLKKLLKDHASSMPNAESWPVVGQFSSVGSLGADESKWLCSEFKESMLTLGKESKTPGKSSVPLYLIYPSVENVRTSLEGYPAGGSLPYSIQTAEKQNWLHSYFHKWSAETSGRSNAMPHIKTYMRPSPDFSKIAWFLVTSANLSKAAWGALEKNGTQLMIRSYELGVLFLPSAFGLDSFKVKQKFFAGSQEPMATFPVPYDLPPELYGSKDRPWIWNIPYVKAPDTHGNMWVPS
#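 Enzyme-compound mixtures sat 15 min at room temperature, followed by a 5 min reaction with 15 nM final substrate and 10 min with AlphaScreen beads. Recombinant human Tdp1 was used at 1 nM final.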
# TGFb SMAD3 inh – inhibitors of TGF-b signaling; HepG2 CAGA-GFP TGF-b/SMAD3 reporter, GFP fluorescence, 18 h; TGF-beta stimulated, 500 pg/mL final; Potency, µM (doses to about 46.1 µM), for inactives: at the top dose activity, negative = inhibition, usual class: inhibitors; hit rate 1.2% among 410,000; note: potency is the fitted concentration of half-maximal effect; % is set by controls: 0 for no effect and ±100 for the full control effect; nearly all actives have a fitted effect of over 65% in size
#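 GFP signal (ex488/em500-530) from TGF-beta-stimulated HEPG2 CAGA-GFP cells, 500 pg/mL final, 18 h at 37 degrees C in DMEM plus 1% FBS, normalized to unstimulated and DMSO-stimulated controls.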
# IL-1B inflam inh – inhibitors of inflammasome signaling (IL-1 beta secretion); THP-1 LPS/ATP IL-1B secretion, AlphaLISA, 16 h; hits give low values; activity change, % at 57.5 µM; hit rate 4.7% among 360,000; AID 743279; in the data active = activity change below about -50%; inconclusive = mostly about -30% to -49%; note: % is set by controls: 0 for no effect and ±100 for the full control effect
#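 Secreted IL-1B measured by AlphaLISA bead assay after 16 h compound exposure of THP-1 cells; compounds (final up to 57.5 uM) added 1 h before LPS (250 ng/mL) and ATP (1.25 mM) stimulation; lower signal means less secretion.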
# An asterisk follows results filed as active; ? = inconclusive; . = no result given; [ ] = dose if it differs, or a comment. Only some compounds are listed: those with a hit (about 19% of all), similar ones and a draw of the others. Unless noted, calls come from the whole dose curve; as a rule, active = well fitted curve in the direction sought with a large enough effect; inconclusive = small, poorly fitted or top-dose-only effect, or another doubt; inactive = no such curve, though single readings can be large; an effect the other way counts as inactive or inconclusive.
SMILES,HepG2 tox,DT40 TDP1 CPT,DT40 TDP1 no CPT,TDP1 inh,TGFb SMAD3 inh,IL-1B inflam inh
CC1c2ccccc2CN1NC(=O)c1ccc(Cl)c(S(N)(=O)=O)c1 (stereo not drawn),.,-2.3%,4.6%,.,.,.
Cc1c(/C=C/c2ccnc3ccccc23)ccc(N(C)C)c1C,-43.4%,?,11.2µM*,.,?,.
CC12CCC(/C(=N/O)C1=O)C2(C)C (stereo not drawn),-2.7%,.,.,7.9%,-2.5%,.
CCOc1ccc(Nc2nc(N)c([N+](=O)[O-])c(N3CCN(C)CC3)n2)cc1,7.7%,?,-12.3%,.,11.4%,-15.0
COc1ccc(CNC(=O)C2=C(C)C(=O)OC23CCN(C(C)=O)CC3)cc1,5.0%,2.6%,-21.0%,0.0%,-3.8%,.
CCCNC(=O)COc1nc2ccccc2nc1N1CCOCC1,1.4%,?,6.8%,5.3%,4.4%,2.8
C#CCOCCOCCOCCNc1nc(N2CCN(C(=O)CCCCCCCCCCNC(=O)[C@@H](CCSC)n3cc(CCO)nn3)CC2)nc(N2CCN(C(=O)CCCCCCCCCCNC(=O)[C@H](CCCN=C(N)N)n3cc(C[C@@H](C)CC)nn3)CC2)n1,-80.3%,25.9µM*,?,15.0%,?,-99.7*
COc1ccc(OCC(=O)N/N=C\c2ccco2)cc1,4.0%,-9.8%,-12.8%,8.4%,?,-24.9
O=C1Nc2c(c(=O)[nH]c(=O)n2-c2ccc(Cl)cc2)C1(NS(=O)(=O)c1ccccc1)C(F)(F)F (stereo not drawn),15.9%,3.0%,7.7%,0.0%,43.3%,.
CC(=O)Nc1ccc(C(=O)N/N=C/c2cc(Br)cc(Br)c2O)cc1,-112.5%,11.6µM*,10.3µM*,2.5%,?,126.0
COc1ccc(C(=O)Nc2ccc3c(c2)N(C2CCCC2)C(=O)c2ccccc2S3)cc1OC,-3.6%,10.3µM*,5.17µM*,3.4%,20.6%,.
O=C(CN1CCOCC1)Nc1nc2ccc([N+](=O)[O-])cc2s1,-25.8%,-21.4%,-13.1%,5.1%,-0.3%,26.8
Nc1cc(S(=O)(=O)Nc2ccccc2Cl)ccc1N1CCCCC1,-24.9%,14.6µM*,9.2µM*,5.4%,?,-21.1
COC(=O)c1ccc(C2C(C#N)=C(N)Oc3cc(N)ccc32)cc1 (stereo not drawn),-16.3%,0.92µM*,-2.8%,.,-12.4%,-13.6
Cc1ccc(S(=O)(=O)N2CCN=C2SCc2ccccc2)cc1,-3.7%,-13.2%,11.8%,2.6%,-3.7%,-0.8
CCn1c(CNC(=O)Cc2ccc(OC)cc2)nnc1SCCOc1ccccc1,-12.3%,?,16.4µM*,3.0%,0.0%,?
COc1ccc(-c2cc([C@H]3[C@@H]4C=CCC[C@@]4(C)C(=O)N3Cc3ccccc3)ccc2F)cc1OC,-6.2%,25.9µM*,?,4.7%,?,-19.9
CCOc1ccc(C(=O)c2cn(CC(=O)Nc3ccc4c(c3)OCO4)c3ccc(OCC)cc3c2=O)cc1,0.2%,?,3.26µM*,-1.3%,-13.6%,.
COc1ccc([C@H]2CC(=O)C=C(c3ccccc3-c3ccccc3)C2)cc1,-3.6%,23.1µM*,23.1µM*,1.0%,?,25.8
CC(=O)N(c1ccccc1)c1nc(/C=C/C(=O)O)cs1,-10.7%,-18.7%,-13.3%,4.9%,-14.6%,1.5
CSc1ncc(C(=O)Nc2ccc(C)c(Cl)c2)c(-c2ccccc2)n1,-24.8%,23.1µM*,?,1.2%,-6.0%,.
CCN(CC)CCNc1nc(-n2nc(C)cc2C)nc2sc3c(c12)CC(C)(C)OC3,-20.5%,?,10.3µM*,1.4%,-8.3%,-25.2
CCOC(=O)c1cnc(SC2CC(=O)N(c3ccc(C)cc3)C2=O)nc1N (stereo not drawn),12.3%,3.26µM*,4.11µM*,5.1%,-9.2%,0.0
COc1cccc(C(=O)CC(=O)C(=O)Nc2ccc(C)cc2Cl)c1,-0.3%,?,?,.,0.0%,30.8
CCN(CC)S(=O)(=O)N1CCC(C(=O)NCc2ccc(C)cc2)CC1,7.8%,-7.8%,-15.1%,2.0%,5.1%,-4.5
SMILES,HepG2 tox,DT40 TDP1 CPT,DT40 TDP1 no CPT,TDP1 inh,TGFb SMAD3 inh,IL-1B inflam inh
CCOC(=O)N1CCN(C(=O)c2ccc3c(c2)N(Cc2ccccc2F)C(=O)c2ccccc2S3(=O)=O)CC1,-8.9%,-25.9%,?,0.0%,?,.
CC(C)CN(C#N)c1nc(N2CCOCC2)nc(N2CCOCC2)n1,-7.4%,11.6µM*,11.6µM*,3.9%,-5.7%,-9.9
Cn1c(=O)n(C)c2cc(NC(=O)c3ccc(F)cc3)c(Br)cc21,17.8%,4.5%,-20.8%,3.6%,-6.5%,-20.4
Cc1cccc(OCC(O)CN2C(C)(C)CC(O)CC2(C)C)c1 (stereo not drawn),-33.2%,-18.9%,-17.7%,5.1%,-7.1%,-1.7
CCOc1ccccc1-c1nnc(SCc2ccc(Cl)cc2)o1,-57.1%,.,.,?,?,.
Cc1oc(C(C)(C)C)cc1C(=O)N1CCN(c2ncccc2C(F)(F)F)CC1,13.7%,?,23.1µM*,-3.5%,?,-6.1
CCC1(CC)NC(=O)N(CC(=O)OC(C)C(=O)Nc2ccccc2OC)C1=O (stereo not drawn),11.4%,-8.8%,-1.8%,0.9%,1.0%,3.4
CC(NC(=O)Cc1cccs1)C(c1cccs1)N1CCN(c2ccccc2F)CC1 (stereo not drawn),-12.0%,17.8µM*,?,1.0%,-9.8%,-3.0
Cc1cc(C)c[n+](CC(=O)c2ccc(-c3ccccc3)cc2)c1,-41.4%,18.4µM*,?,-1.9%,?,-7.5
CC(=O)N1CCC(=NNC(=O)c2cc3ccccc3cc2O)CC1,-8.1%,-23.6%,?,4.3%,-9.1%,2.4
CC(=O)c1c(C)[nH]c(C(=O)CSc2nnc(-c3cccs3)n2Cc2ccccc2)c1C,-2.5%,?,?,-5.9%,-30.7%,-16.7
O=C(CSc1n[nH]c(-c2ccccc2)n1)NCCCc1ccccc1,-26.8%,?,20.6µM*,5.4%,?,.
COc1ccc(OC)c(NC(=O)C2(C)CCN2Cc2ccccc2OC(F)F)c1 (stereo not drawn),-28.2%,?,16.4µM*,.,-11.5%,-17.0
CC1CCN(c2ccc(-c3cccc(NS(=O)(=O)c4cccs4)c3)nn2)CC1,-33.2%,-7.8%,-5.9%,-0.6%,-17.9%,.
CCCCSc1nc(-c2ccc(OC)cc2)ccc1C#N,-17.2%,.,.,5.8%,5.4%,.
CN(C)CCCN(C(=O)c1cccs1)c1nc2ccc(F)cc2s1,-22.6%,16.4µM*,?,0.0%,-2.2%,.
